Reference: PubChem BioAssay AID1053115 (Broad Institute, 2014)
Entries with a potency or affinity are not part of this list. Values without a mark were called inactive.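 Rule for the calls: active = cytotoxic compounds whose fitted half-maximal concentration is at most twice the top valid tested dose; inconclusive = flat curve showing 30 to 70% signal loss, or poor fit; inactive = the rest.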

Assay: A549 cell cytotoxicity, dose response, cytotoxicity control, 24 h, CellTiter-Glo luminescence, cherry-picks (AID 1053115)
Conditions: A549 viability, CellTiter-Glo ATP luminescence; series mostly up to 30 µM; activity change, negative = cytotoxicity: at the top concentration

Compound	activity change, negative = cytotoxicity [%]
C[C@@H]1CN([C@H](C)CO)S(=O)(=O)c2ccc(C#C[C@@H](C)O)cc2O[C@@H]1CN(C)Cc1ccc(-c2ccccc2)cc1	-21.6
C[C@H](CO)N1C[C@H](C)[C@H](CN(C)Cc2ccccc2)Oc2cc(C#C[C@@H](C)O)ccc2S1(=O)=O	4.46
CN(C)C(=O)c1ccc(-c2cccc(-c3nc(C(=O)NC4CCCCC4)cc4c3[C@@H](CCO)N([S@](=O)C(C)(C)C)C4)c2)cc1	15.4
C[C@@H]1CN([C@H](C)CO)S(=O)(=O)c2ccc(C#C[C@@H](C)O)cc2O[C@H]1CN(C)Cc1ccccc1	-5.37
C[C@@H](O)C#Cc1ccc2c(c1)O[C@@H](CN(C)Cc1ccncc1)[C@@H](C)CN([C@@H](C)CO)S2(=O)=O	11.4
N#Cc1ccc(-c2ccc3c(c2)[C@@H]2[C@@H](CCN2C(=O)C2CCCCC2)[C@@H](CO)N3)cc1	-14.1
C[C@H](O)C#Cc1ccc2c(c1)O[C@H](CN(C)Cc1ccc(-c3ccccc3)cc1)[C@H](C)CN([C@@H](C)CO)S2(=O)=O	9.92
C[C@@H]1CN([C@@H](C)CO)S(=O)(=O)c2ccc(C#C[C@@H](C)O)cc2O[C@H]1CN(C)Cc1ccccc1	-0.87
CN1CCN(C(=O)c2cc3c(c(-c4cccc(C#CCC5CCCC5)c4)n2)[C@@H](CCO)N(S(=O)C(C)(C)C)C3)CC1 (some centres not stated)	-2.55
C[C@H](O)C#Cc1ccc2c(c1)O[C@@H](CN(C)Cc1ccccc1)[C@@H](C)CN([C@H](C)CO)S2(=O)=O	-7.4
C[C@H](O)C#Cc1ccc2c(c1)O[C@H](CN(C)Cc1ccc(-c3ccccc3)cc1)[C@H](C)CN([C@H](C)CO)S2(=O)=O	-9.27
CN(C)C(=O)c1ccc(-c2cccc(-c3nc(C(=O)NC4CCCC4)cc4c3[C@H](CCO)N([S@@](=O)C(C)(C)C)C4)c2)cc1	-3.79
C[C@H](O)C#Cc1ccc2c(c1)O[C@@H](CN(C)Cc1ccccc1)[C@H](C)CN([C@@H](C)CO)S2(=O)=O	17.4
OC[C@H]1Nc2ccc(-c3cccc(F)c3)cc2[C@@H]2[C@H]1CCN2Cc1ccc(F)cc1	-15.4
CN1c2ccc(C#Cc3cccnc3)cc2[C@@H]2[C@@H](CCN2C(=O)C2CCC2)[C@@H]1CO	3.96
COc1ccccc1CN1CC[C@@H]2[C@@H](CO)Nc3ccc(-c4ccc(C(=O)N(C)C)cc4)cc3[C@@H]21	1.95
C[C@H](O)C#Cc1ccc2c(c1)O[C@H](CN(C)Cc1ccccc1)[C@@H](C)CN([C@H](C)CO)S2(=O)=O	14.5
C[C@H](O)C#Cc1ccc2c(c1)O[C@@H](CN(C)Cc1ccccc1)[C@@H](C)CN([C@@H](C)CO)S2(=O)=O	3.63
C[C@@H](O)C#Cc1ccc2c(c1)O[C@@H](CN(C)Cc1cccnc1)[C@@H](C)CN([C@@H](C)CO)S2(=O)=O	12.4
C[C@@H]1CN([C@H](C)CO)S(=O)(=O)c2ccc(C#C[C@@H](C)O)cc2O[C@@H]1CN(C)Cc1ccccc1	-5.16
CO[C@H]1CN(C)C(=O)c2ccc(NC(=O)c3ccc(F)cc3)cc2OC[C@H](C)N(C(=O)c2ccc(F)cc2)C[C@@H]1C	5.66
C[C@H](O)C#Cc1ccc2c(c1)O[C@H](CN(C)Cc1ccccc1)[C@H](C)CN([C@@H](C)CO)S2(=O)=O	6.84
